The source of these data is PubChem BioAssay (NCI).

Values joined by “and” are separate entries in the source; they are usually repeats but may differ in a detail not shown here. Identical values can stand only once. Compounds without any hit were thinned out: in the full panel of roughly 83,000, 20% have a hit.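 Compound tested at a single concentration for 48 hours in 96-well plates; a percent growth value below 10 was scored as active.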 Active and inactive are the calls of the source.

Some test systems named below: HCT-15 colon; HT29 colon; SNB-75 CNS; SNB-19 CNS; U251 CNS; PC-3 prostate; SK-MEL-5 melanoma; UACC-62 melanoma; LOX IMVI melanoma; SK-MEL-28 melanoma; SK-MEL-2 melanoma; EKVX NSCLC; SN12C renal; UO-31 renal; TK-10 renal; ACHN renal; CAKI-1 renal; A498 renal; CCRF-CEM leukemia; MOLT-4 leukemia.
What all share (assay): NCI-60 one-dose screen, 48 h (100 = growth as untreated, 0 = no growth, -100 = all killed)
Holding throughout (conditions): 10 µM unless noted

With `CCCCCCCCCCCCCCCCOc1ccc(C)cc1`, the growth in the assay on HCT-15 colon is 108% (inactive); with HT29 colon, 106% (inactive); in the assay on SNB-75 CNS, 104% (inactive); in the assay with SNB-19 CNS it was 109% (inactive); in the assay with U251 CNS it was 101% (inactive); with PC-3 prostate, 102% (inactive). The growth in the assay on SK-MEL-5 melanoma is 108% (inactive); in the assay with UACC-62 melanoma, 105% (inactive); in the assay with LOX IMVI melanoma it was 87.3% (inactive); with SK-MEL-28 melanoma, 111% (inactive); with SK-MEL-2 melanoma, 115% (inactive); with EKVX NSCLC it was 99.7% (inactive). For the same compound, the growth is 104% (inactive) in the assay on SN12C renal; 81.5% (inactive) with UO-31 renal; 109% (inactive) in the assay on TK-10 renal; 104% (inactive) in the assay on ACHN renal; 105% (inactive) in the assay with CAKI-1 renal; 92.3% (inactive) with A498 renal. Moreover, the growth in the assay on CCRF-CEM leukemia was 127% (inactive); with MOLT-4 leukemia, 103% (inactive).

As to `Cc1nn(-c2ccccc2)nc1C(=O)Nc1ccccc1C(=O)NCC1CC1`, the growth in the assay with HCT-15 colon was 87.5% (inactive) and 71.2% (inactive); with HT29 colon, 99.6% (inactive) and 72.6% (inactive); in the assay on SNB-75 CNS it was 121% (inactive) and 4.66% (active); with SNB-19 CNS, 122% (inactive) and 54.3% (inactive); with U251 CNS it was 73.3% (inactive); in the assay on PC-3 prostate it was 85.2% (inactive) and 78.2% (inactive). In addition, the growth with SK-MEL-5 melanoma was 95.7% (inactive) and 93.5% (inactive); with UACC-62 melanoma it was 86.4% (inactive) and 88.3% (inactive); in the assay on LOX IMVI melanoma, 86.9% (inactive); in the assay with SK-MEL-28 melanoma it was 104% (inactive) and 95.8% (inactive); in the assay on SK-MEL-2 melanoma, 117% (inactive) and 103% (inactive); with EKVX NSCLC, 79.4% (inactive). For the same compound, the growth was 89.2% (inactive) and 45.2% (inactive) in the assay on SN12C renal; 95.5% (inactive) and 57.1% (inactive) in the assay with UO-31 renal; 83.5% (inactive) in the assay with TK-10 renal; 91.8% (inactive) and 19.9% (inactive) with ACHN renal; 97.6% (inactive) and 37.7% (inactive) with CAKI-1 renal; 107% (inactive) and 92.8% (inactive) in the assay on A498 renal. The growth is 86.8% (inactive) in the assay with CCRF-CEM leukemia; 103% (inactive) and 75.6% (inactive) with MOLT-4 leukemia.

Turning to `CCCCOc1cc(C(=O)NCCN(CC)CC)c2ccccc2n1`, the growth in the assay with HCT-15 colon was 96.5% (inactive) and 100% (inactive); with HT29 colon, 57.7% (inactive) and 92.4% (inactive); in the assay with SNB-75 CNS, 75.2% (inactive) and 88.9% (inactive); in the assay on SNB-19 CNS, 90.1% (inactive) and 91.9% (inactive); in the assay with U251 CNS it was 83.4% (inactive) and 92.2% (inactive); in the assay with PC-3 prostate it was 73.9% (inactive) and 96% (inactive). For the same compound, the growth is 86.4% (inactive) and 94.5% (inactive) with SK-MEL-5 melanoma; 95.6% (inactive) and 90.1% (inactive) with UACC-62 melanoma; 88.4% (inactive) and 110% (inactive) in the assay on LOX IMVI melanoma; 102% (inactive) and 104% (inactive) in the assay with SK-MEL-28 melanoma; 120% (inactive) and 99.6% (inactive) with SK-MEL-2 melanoma; 74.9% (inactive) in the assay with EKVX NSCLC. The growth is 86.7% (inactive) and 93.5% (inactive) in the assay with SN12C renal; 59.1% (inactive) and 78% (inactive) in the assay with UO-31 renal; 100% (inactive) in the assay on TK-10 renal; 90.1% (inactive) and 99.7% (inactive) with ACHN renal; 73.6% (inactive) and 92.8% (inactive) with CAKI-1 renal; 81.1% (inactive) and 95.4% (inactive) in the assay on A498 renal. Further, the growth was 89.4% (inactive) in the assay with CCRF-CEM leukemia; 98% (inactive) and 101% (inactive) with MOLT-4 leukemia.

Regarding `O=C(N/N=C/c1cccc2ccccc12)C1CC1`, the growth was 107% (inactive) and 113% (inactive) in the assay with HCT-15 colon; 102% (inactive) and 110% (inactive) in the assay with HT29 colon; 90.9% (inactive) and 85% (inactive) in the assay with SNB-75 CNS; 98.8% (inactive) and 95.1% (inactive) in the assay with SNB-19 CNS; 99.7% (inactive) and 100% (inactive) in the assay on U251 CNS; 100% (inactive) and 102% (inactive) in the assay with PC-3 prostate. The growth is 105% (inactive) and 96.6% (inactive) in the assay with SK-MEL-5 melanoma; 92.3% (inactive) and 99.8% (inactive) in the assay with UACC-62 melanoma; 91.8% (inactive) in the assay with LOX IMVI melanoma; 111% (inactive) and 104% (inactive) in the assay with SK-MEL-28 melanoma; 98.6% (inactive) and 115% (inactive) with SK-MEL-2 melanoma; 72.5% (inactive) and 53% (inactive) with EKVX NSCLC. Besides, the growth in the assay on SN12C renal is 104% (inactive) and 88.6% (inactive); with UO-31 renal, 90.1% (inactive) and 102% (inactive); in the assay with TK-10 renal it was 131% (inactive) and 121% (inactive); with ACHN renal it was 127% (inactive) and 110% (inactive); in the assay with CAKI-1 renal, 108% (inactive) and 90% (inactive); with A498 renal, 102% (inactive). Further, the growth in the assay with CCRF-CEM leukemia was 88.3% (inactive); in the assay with MOLT-4 leukemia, 67.1% (inactive) and 113% (inactive).

Turning to `Nc1nc2ncc(CNc3ccc(C(=O)N[C@@H](CCc4nn[nH]n4)C(=O)O)cc3)nc2c(=O)[nH]1`, the growth in the assay on HCT-15 colon is 104% (inactive) and 103% (inactive); with HT29 colon it was 104% (inactive) and 92.3% (inactive); in the assay with SNB-75 CNS, 87.4% (inactive) and 97.4% (inactive); in the assay on SNB-19 CNS it was 107% (inactive) and 95.6% (inactive); in the assay with U251 CNS, 99.8% (inactive) and 91.4% (inactive); in the assay on PC-3 prostate, 101% (inactive) and 85.3% (inactive). Besides, the growth with SK-MEL-5 melanoma was 101% (inactive) and 96.7% (inactive); in the assay on UACC-62 melanoma, 97.3% (inactive) and 94.5% (inactive); in the assay on LOX IMVI melanoma it was 99.5% (inactive) and 98.7% (inactive); in the assay with SK-MEL-28 melanoma, 97.5% (inactive) and 110% (inactive); with SK-MEL-2 melanoma, 105% (inactive) and 104% (inactive); in the assay on EKVX NSCLC, 96.1% (inactive) and 106% (inactive). The growth with SN12C renal is 109% (inactive) and 98.2% (inactive); in the assay on UO-31 renal, 89.7% (inactive) and 89.8% (inactive); in the assay with TK-10 renal, 111% (inactive) and 109% (inactive); in the assay with ACHN renal, 92.2% (inactive) and 104% (inactive); in the assay on CAKI-1 renal, 93% (inactive) and 101% (inactive); with A498 renal, 105% (inactive) and 92.2% (inactive). Further, the growth in the assay on CCRF-CEM leukemia was 108% (inactive) and 94.5% (inactive); with MOLT-4 leukemia it was 95.6% (inactive).
